Test results reported in ChEMBL document CHEMBL3988442, “University of Dundee, Small-Polar-MMV Screening Library” (2021).
In all, about 48,000 compounds went through this assay and about 13,000 (27%) showed an effect of 50% or more. Some of the results follow.

These compounds were tested on Wolbachia pipientis (assay: Anti-Wolbachia Cell-Based Screen). Settings: 5 µM.
Format: functional
Design: scale not given: in the data most compounds retested in dose-response had high values
O=C(CCc1ccco1)NS(=O)(=O)Cc1ccon1 was tested, and the “Percent Effect” value was -7.253%.
Cc1ccc2c(n1)N(CCn1cccn1)CCN(C(=O)NC1CC1)C2.O=C(O)C(F)(F)F was tested, and the “Percent Effect” value was 12.45%.
For c1ccc(O[C@H]2COCCN(Cc3cccc4c3OCO4)C2)cc1, the “Percent Effect” value was -7.306%.
In the case of COc1ccc(CNC(=O)Nc2ccc(S(=O)(=O)C(F)F)cc2)cc1, the “Percent Effect” value is reported as 6.35%.
In the case of Cc1cccc(CNCc2c(C)nn(C)c2N2CCOCC2)n1, the “Percent Effect” value is reported as -8.764%.
Cc1ncc(-c2ccnc(SCCN)n2)c(-c2ccco2)n1 was tested, and the “Percent Effect” value was 79.73%.
With CC(C)(NC(=O)Nc1cnn(CC2CCCO2)c1)c1nccs1 (configuration not stated) the “Percent Effect” value was -5.14%.
O=C(C1CN(CC2CCOCC2)CC12CCOCC2)N1CCOCC1.O=C(O)C(F)(F)F (configuration not stated) was tested, and the “Percent Effect” value was 5.554%.
CC(C)C(=O)N1CCN(CCOc2cccc(C#N)c2)CC1 was tested, and the “Percent Effect” value was 22.03%.
With Cl.NCC(=O)N1CCCC1c1nccnc1Nc1ncccn1 (configuration not stated) the “Percent Effect” value was 117.8%.
With Cc1ccccc1CS(=O)(=O)CC(=O)N(C)Cc1cccc(F)c1 the “Percent Effect” value was -33.07%.
In the case of Cc1cc(NC(=O)CN(C)C2CCCN(c3cccnn3)C2)n(C)n1 (configuration not stated), the “Percent Effect” value is reported as -4.115%.
With CCC(=O)N1CCCC(c2ncc3c(n2)CCN(C)C3)C1 (configuration not stated) the “Percent Effect” value was 111.8%.
In the case of CC(c1nc(C2CC2)no1)N1CCN(Cc2ccsc2)CC1 (configuration not stated), the “Percent Effect” value is reported as 3.758%.
COCCN1CCCCC12CC(=O)N(c1ccccc1OC)C2.O=C(O)C(F)(F)F (configuration not stated) was tested, and the “Percent Effect” value was 105%.
For O=S(=O)(Cc1cccc2cccnc12)NC(CO)c1ccco1 (configuration not stated), the “Percent Effect” value was -8.128%.
With COCCNC(=O)NCCCOC1CCCc2ccccc21 (configuration not stated) the “Percent Effect” value was -3.457%.
In the case of CC(C)NC(=O)NCc1cc(-c2cccc(Cl)c2)nn1C, the “Percent Effect” value is reported as 128.3%.
Cc1c(F)cccc1S(=O)(=O)NCCN.Cl was tested, and the “Percent Effect” value was -3.419%.
With Cc1cc(N2CCCN(C(=O)Cc3ccc(O)c(Cl)c3)CC2)ccn1 the “Percent Effect” value was 6.362%.
For COC1CCN(C(=O)Nc2ccccc2)CC(=O)N(C)c2ccccc21 (configuration not stated), the “Percent Effect” value was 112.2%.
In the case of CCC1=N[C@@]2(CC[C@@H]3CN(CC4CC4)C[C@@H]32)C(=O)N1, the “Percent Effect” value is reported as 9.591%.
In the case of O=C(N[C@@H]1CN(Cc2cccs2)[C@@H]2CCCO[C@@H]21)C1CC1, the “Percent Effect” value is reported as -17.92%.
With Fc1ccc(CN2CCCCC2Cn2cncn2)c2ncccc12 (configuration not stated) the “Percent Effect” value was 6.637%.
For Cl.NCCNS(=O)(=O)Cc1ccc(Br)cc1, the “Percent Effect” value was -57.57%.
In the case of COc1ccccc1C1(CNc2snc(Cl)c2C#N)CCCC1, the “Percent Effect” value is reported as -12.01%.
In the case of CCOc1ccccc1CN(CC)Cc1ccc(S(=O)(=O)NC)cc1, the “Percent Effect” value is reported as 14.99%.
Cc1cnn(CC2CN(Cc3nc4ccccc4o3)CCO2)c1 (configuration not stated) was tested, and the “Percent Effect” value was 139.9%.
COCCOc1cc(C(=O)N2CC(C)c3ccccc32)ccn1 (configuration not stated) was tested, and the “Percent Effect” value was -1.249%.
CC(=O)N1CCC2(CC1)CC(NC(=O)N(C)C)c1cc(C)ccc12 (configuration not stated) was tested, and the “Percent Effect” value was 112.2%.
With c1coc(-c2noc(CN3CC(n4cccn4)C3)n2)c1 the “Percent Effect” value was -9.344%.
O=C(O)C(F)(F)F.c1cncc(CN2Cc3nccn3CC(Cn3cncn3)C2)c1 (configuration not stated) was tested, and the “Percent Effect” value was 126.5%.
With Cc1ocnc1C(=O)N(C)[C@@H]1CCC[C@@H](N2CCCC2)[C@@H]1O the “Percent Effect” value was 115.9%.
In the case of Cc1cc2cc(C(=O)N3C[C@H](O)[C@]4(CCCO4)C3)ccc2o1, the “Percent Effect” value is reported as 113.6%.
For N#Cc1ccccc1OCCN1CCC(N2CCNC2=O)CC1, the “Percent Effect” value was -2.122%.
With CC(C)Oc1cccc(Cc2nc3c([nH]2)CCCNC3=O)c1 the “Percent Effect” value was 11.57%.
O=C(CN1C(=O)CCCc2sccc21)NC1CCc2nccn2C1 (configuration not stated) was tested, and the “Percent Effect” value was -8.511%.
With Cc1nc(C)c(-c2nnc(SCC(=O)O)n2C(C)c2ccccc2)o1 (configuration not stated) the “Percent Effect” value was 4.033%.
With COc1ccccc1CN(Cc1cccnc1)CC1CCCO1.O=C(O)CC(O)(CC(=O)O)C(=O)O (configuration not stated) the “Percent Effect” value was 117.4%.
CC(C)N(C)[C@@H]1CCN(S(C)(=O)=O)[C@H]1Cc1ccccc1 was tested, and the “Percent Effect” value was 103.5%.
With CC1CCCCN1c1nc2c(c(=O)[nH]1)CCN(Cc1ccccc1F)C2 (configuration not stated) the “Percent Effect” value was 109.6%.
For O=C(CNc1cccc2c1CCCC2)Nc1ccccc1Br, the “Percent Effect” value was 7.656%.
For CN1C[C@@H]2CN(C(=O)NCc3ccccc3)CCC[C@]2(C(=O)O)C1.O=C(O)C(F)(F)F, the “Percent Effect” value was 10.95%.
CCc1noc(C(C)N2CCN(Cc3nnc(C4CC4)o3)CC2)n1 (configuration not stated) was tested, and the “Percent Effect” value was 4.733%.
Cc1nccc(CNc2cc(N3CCCC3CO)ncn2)n1 (configuration not stated) was tested, and the “Percent Effect” value was 87.89%.
Cc1ccc(C(=O)NC2CCOc3ccccc32)cc1S(C)(=O)=O (configuration not stated) was tested, and the “Percent Effect” value was 118%.
For O=C(NCCN1CCOCC1)N(Cc1ccoc1)C1CCCCC1, the “Percent Effect” value was 0.09271%.
In the case of N#Cc1ccccc1N1CCN(C(=O)NCCN2CCOCC2)CC1, the “Percent Effect” value is reported as -5.749%.
O=C(Cn1ccc2ccc(Cl)cc21)/N=c1\[nH]nc(C2CCCO2)s1 (configuration not stated) was tested, and the “Percent Effect” value was 134.6%.
With CC(C)c1nc(CCN(C)C(=O)C2COc3ccccc3C2)no1 (configuration not stated) the “Percent Effect” value was -22.02%.
With O=C(c1coc(CN2CCN(c3ccccc3F)CC2)n1)N1CC=CC1 the “Percent Effect” value was -19.74%.
With CCC(NC(=O)CC(F)(F)F)c1ccccc1OCC(=O)N1CCCC1 (configuration not stated) the “Percent Effect” value was -4.718%.
With COc1cc(Br)c(CNc2ccn(CCC(N)=O)n2)cc1OC the “Percent Effect” value was -66.5%.
For Cc1nn(C)c(C)c1C1CCCN1C(=O)CCCc1ccccn1 (configuration not stated), the “Percent Effect” value was 91.34%.
In the case of CC(C)CCN1CN=C(NS(=O)(=O)c2ccc(F)cc2)NC1, the “Percent Effect” value is reported as 13.74%.
In the case of CC(C(=O)N(C)Cc1nnc2n1CCC2)S(C)(=O)=O (configuration not stated), the “Percent Effect” value is reported as 0.343%.
Cc1nc(N)nc(C)c1Cc1nc(C2CC2)n[nH]1 was tested, and the “Percent Effect” value was -31.49%.
CCC(C)(C)NC(=O)CN(C)C(c1cccc(F)c1)c1ccccn1 (configuration not stated) was tested, and the “Percent Effect” value was 3.895%.
In the case of COc1ccc(Cl)cc1-n1nc(C2CCCC2)nc1Cn1cnnn1, the “Percent Effect” value is reported as -18.77%.
CCc1ncc(C(=O)N2CCCC(c3nccn3CCOC)C2)cn1 (configuration not stated) was tested, and the “Percent Effect” value was -9.089%.
In the case of COCC1CN(S(=O)(=O)C2CC2)Cc2ncn(CC3CC3)c21 (configuration not stated), the “Percent Effect” value is reported as 93.96%.
With C[S+]([O-])c1ccc(NC(=O)Cc2cccnc2)cc1F (configuration not stated) the “Percent Effect” value was 6.367%.
For NC(=O)C(Cc1ccccc1)NS(=O)(=O)Cc1ccccc1F (configuration not stated), the “Percent Effect” value was -4.164%.
In the case of c1ccc(-c2nc(CN3CCOC(Cn4cccn4)C3)co2)cc1 (configuration not stated), the “Percent Effect” value is reported as 93.62%.
In the case of CCC(=O)N1CCC2(CC1)CC(CC(N)=O)c1ccc(F)cc12 (configuration not stated), the “Percent Effect” value is reported as 3.39%.
CC1(C)CNC(=O)c2nc(-c3nnc(-c4ccccc4)[nH]3)[nH]c2C1 was tested, and the “Percent Effect” value was 3.309%.
For CN1CCCN(C(=O)c2cccn2-c2ccc3c(c2)OCCO3)CC1, the “Percent Effect” value was 88.31%.
With COc1ccc(S(=O)(=O)NC(=O)COC2CCCC2)cc1 the “Percent Effect” value was 110.1%.
In the case of CCC(Nc1cccc(OC)c1)C(=O)N(CCOC)Cc1cnn(C)c1 (configuration not stated), the “Percent Effect” value is reported as -17.99%.
In the case of Cc1nc(C2CCCN(C(=O)c3csc(C)n3)C2)no1 (configuration not stated), the “Percent Effect” value is reported as -14.77%.
In the case of CCC1c2ccsc2CCN1C(=O)NCc1cc[nH]n1 (configuration not stated), the “Percent Effect” value is reported as 5.553%.
For CN1CCC(Cc2cncc(-c3ccccc3C(=O)O)n2)C1 (configuration not stated), the “Percent Effect” value was 111.7%.
For Cc1cc(NC(=O)Cn2cnc(-c3cccs3)cc2=O)no1, the “Percent Effect” value was 10.41%.
For Cc1nn(C)c(Oc2cccc(F)c2)c1NC(=O)C1CCCO1 (configuration not stated), the “Percent Effect” value was 1.382%.
CCOc1cc(F)ccc1NC(=O)N(C(C)CS(C)(=O)=O)C1CC1 (configuration not stated) was tested, and the “Percent Effect” value was -6.232%.
For c1cnnc(N2CCCC(NCc3ccc(-n4cncn4)cc3)C2)c1 (configuration not stated), the “Percent Effect” value was -12.46%.
For O=C(NCCn1nc(-n2cncn2)ccc1=O)c1ccc(F)cc1F, the “Percent Effect” value was 119.8%.
CNC(=O)c1cc2c(nc1N(C)C)CCN(c1ncccn1)CC2.O=C(O)C(F)(F)F was tested, and the “Percent Effect” value was 100.6%.
Cc1nnc(NCCc2coc(-c3ccc(F)cc3)n2)c(C#N)c1C was tested, and the “Percent Effect” value was 5.844%.
Cc1nc(CN2CCCC(CCc3ccc(F)cc3F)C2)c[nH]1 (configuration not stated) was tested, and the “Percent Effect” value was 10.82%.
In the case of Cn1ncc2cnn(CC(O)COc3cccc4[nH]ccc34)c2c1=O (configuration not stated), the “Percent Effect” value is reported as 26.41%.
CCC[C@H]1CN(S(C)(=O)=O)C[C@@H]1NC(=O)CCCn1ccnc1 was tested, and the “Percent Effect” value was 0.7566%.
In the case of CNC(=O)c1cc2c(nc1NCC(C)C)CCN(c1ncccn1)CC2.O=C(O)C(F)(F)F, the “Percent Effect” value is reported as -3.442%.
COC(=O)c1cc2c(=O)[nH]c(=O)n(CCc3ccccc3)c2nc1C was tested, and the “Percent Effect” value was -9.313%.
For Cn1cnc2c1C(C(=O)N1CCCO1)N(C(=O)c1ccccc1)CC2 (configuration not stated), the “Percent Effect” value was -3.517%.
In the case of CCc1noc(C(C)N2CCC(NS(=O)(=O)c3ccccc3)CC2)n1 (configuration not stated), the “Percent Effect” value is reported as -5.336%.
In the case of CCN(C)S(=O)(=O)N1CCCC(c2cccc(C(=O)O)c2)C1 (configuration not stated), the “Percent Effect” value is reported as 10.58%.
For NC(=O)c1cnc(NC2CCN(c3ccccn3)CC2)c(Cl)c1, the “Percent Effect” value was -2.297%.
For Cc1ccsc1CN(Cc1ncccc1C(=O)O)C1CC1, the “Percent Effect” value was -1.02%.
With CC(C)c1nc(-c2cc(C(=O)NCCN(C)C)c3ccccn23)cs1.O=C(O)C(F)(F)F the “Percent Effect” value was -4.099%.
For Cc1ccc(CN2CCc3[nH]nc(C(=O)N4CCNC(=O)C4)c3C2)s1.O=C(O)C(F)(F)F, the “Percent Effect” value was -6.156%.
With COc1cc(OC)c(-n2nnc(C(=O)O)c2C)cc1Cl the “Percent Effect” value was -3.799%.
For CC(c1ccccn1)N(C)C(=O)CN1CCN(c2ccccn2)CC1 (configuration not stated), the “Percent Effect” value was -2.14%.
With CC(C)c1ccc(C(N)c2cccs2)cc1 (configuration not stated) the “Percent Effect” value was -4.854%.
In the case of O=C(c1ccco1)N1CC[C@@H]2[C@H]1CCC(=O)N2c1ccccc1, the “Percent Effect” value is reported as 9.276%.
With CCN(CC1CCCO1)C(=O)Nc1cccc(N2CCOCC2)c1 (configuration not stated) the “Percent Effect” value was -20.72%.
With COc1c(C(=O)NCC(C)Sc2ccccc2)c(C)nn1C (configuration not stated) the “Percent Effect” value was -11.73%.
With Cn1ccnc1CN1CCC2(CC1)COCCN(c1ncccn1)C2 the “Percent Effect” value was 118.1%.
For CCOc1cccc2c1OCC(C(=O)NS(=O)(=O)c1ccc(Br)s1)=C2, the “Percent Effect” value was 97%.
In the case of COc1ccc2[nH]cc(-c3ccnc(NC4CCCC4)n3)c2c1, the “Percent Effect” value is reported as 98.2%.
For COCC(=O)N1CCC(c2nccnc2Oc2cccnc2C)CC1, the “Percent Effect” value was 0.288%.
For COCC1CN(C(=O)Cc2cccs2)Cc2c1cnn2C (configuration not stated), the “Percent Effect” value was -7.933%.
In the case of O=C(c1cc[nH]n1)N1CCOCC2(C1)CN(c1ccccc1)C(=O)CO2 (configuration not stated), the “Percent Effect” value is reported as 99%.
In the case of Cc1n[nH]c(C)c1CCN(C)c1ccc(-c2nc(C3CC3)no2)cn1, the “Percent Effect” value is reported as 5.085%.
CN(CC(=O)N(C)C1CCCCC1)Cc1nc2ccccc2c(=O)[nH]1 was tested, and the “Percent Effect” value was -1.325%.
c1ccc(-c2nc3c(c(NCCc4c[nH]cn4)n2)CCNC3)cc1 was tested, and the “Percent Effect” value was 7.707%.
In the case of CN(C)S(=O)(=O)c1ccc(CNC(=O)c2cn3c(n2)CNCC3)cc1, the “Percent Effect” value is reported as -2.346%.
